High-throughput results: PubChem, several laboratories
Most compounds without a hit are left out; they make up all but 3.4% or so of the library.
H9c2 protect: cardioprotection against H2O2-induced cell death, primary screen, uHTS, H9c2 cells, ATPLite luminescence; actives 0.63% (n = 360,000); AID 588492, 2011; protection from H2O2 cell death, % at 20 µM; H9c2 cardiomyocytes, H2O2 injury protection, 2 h;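 active = compounds giving at least 50% protection of heart cells from peroxide-induced death in the single-dose screen, raw or plate-pattern-corrected value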;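 note: 0% = DMSO wells with peroxide and 100% = DMSO wells without peroxide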
COUP-TFII inh: NR2F2 transcriptional activity inhibitors, primary screen, cell-based, luciferase reporter, HEK293T, luminescence; COUP transcription factor 2 (Homo sapiens), P24468; HEK293T NGFI-A luciferase reporter; inhibition, % at 8.6 µM; actives 0.7% (n = 370,000);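 active = inhibition above a per-plate cutoff, mean inhibition of test wells between control levels plus 3 SD, cut at about 38% in these data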;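 note: cells cotransfected with COUP-TFII expression vector driving the NGFI-A reporter; 0% = median of COUP-TF2 test wells and 100% = reporter-only cells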
GalR3 antag: GalR3 antagonists in HEK293 cells, primary screen, cell-based, fluorescence readout. Galanin receptor type 3 (Homo sapiens), O60755. HEK293 GalR3-CNG cAMP membrane potential fluorescence; galR3 body fused to GalR1 C-terminus. inhibition, % at 3 µM. actives 0.44% (n = 360,000). AID 651719, 2012;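 active = inhibition above the screen-wide average plus 3 SD, cut at about 13% in these data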;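 note: forskolin and galanin both at EC90 stimulate the cells; cAMP rise reported by CNG channel membrane potential dye signal; 0% = forskolin plus galanin with DMSO and 100% = forskolin alone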
Target sequence (O60755 1-299 limits assumed): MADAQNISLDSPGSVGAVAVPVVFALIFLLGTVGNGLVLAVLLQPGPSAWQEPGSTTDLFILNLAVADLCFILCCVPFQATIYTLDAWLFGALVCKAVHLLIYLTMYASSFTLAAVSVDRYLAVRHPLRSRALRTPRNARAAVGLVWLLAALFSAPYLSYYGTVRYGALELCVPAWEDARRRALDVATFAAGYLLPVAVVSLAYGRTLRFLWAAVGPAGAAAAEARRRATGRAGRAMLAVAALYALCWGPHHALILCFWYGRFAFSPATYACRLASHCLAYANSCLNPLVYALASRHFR
SMARCA2 activ: SMARCA2 (BRM) function activators, primary screen, cell-based, luminescence, high throughput | activation, % at 9.1 µM | MG213 cells, MMTV-luciferase reporter, dexamethasone, overnight | actives 1% (n = 370,000); in the data active = activation above about 7.8%;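 note: 0% = vehicle wells and 100% = reference activator wells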
Gli-Sufu block: Gli-Sufu pathway antagonists, primary screen, luciferase luminescence, Sufu-KO-LIGHT cells, uHTS. Sufu-KO-LIGHT fibroblasts, Gli luciferase reporter luminescence. inhibition, % at 5 µM. actives 0.74% (n = 340,000). AID 588413, 2011;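 active = inhibition above about 55%, limit read from the data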;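 note: 0% = DMSO-treated cells and 100% = wells with medium but no cells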
GAA850 FXN act: FXN promoter activators, primary screen, cell-based, luciferase luminescence, HEK293 lucGAA850. activation, % at 6 µM. actives 0.56% (n = 360,000). HEK293 lucGAA850 FXN promoter luciferase reporter, 24 h; percent of 10 µM SAHA response. AID 540364, 2011;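 active = activation above the average of all compounds screened plus 3 SD, cutoff fixed separately per campaign, cut at about 7.5% in these data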;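 note: 0% = DMSO wells and 100% = 10 µM SAHA wells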
Gal4-VP16 ctr: Gal4-VP16 luciferase reporter inhibitors, counter-screen for COUP-TFII antagonist project, cell-based, luminescence, HEK293 | shares compounds with COUP-TFII inh | inhibition, % at 8.5 µM | AID 687007, 2013 | actives 25% (n = 2,500); in the data active = inhibition above about 13%
COUP-TFII conf: NR2F2 transcriptional activity inhibitors, confirmation, cell-based, luciferase reporter, HEK293, triplicate | shares compounds with COUP-TFII inh | HEK293 NGFI-A luciferase reporter, luminescence | inhibition, % at 8.5 µM | actives 45% (n = 2,500);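 active = mean inhibition over three repeats above a set limit taken from the earlier primary screen, cut at about 38% in these data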;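 note: 100% = cells given the luciferase reporter alone without the COUP-TF2 vector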
Active calls of the source: *; . = no result given.

SMILES	H9c2 protect	COUP-TFII inh	GalR3 antag	SMARCA2 activ	Gli-Sufu block	GAA850 FXN act	Gal4-VP16 ctr	COUP-TFII conf
CC1C(=O)N(Cc2ccccc2F)c2ccccc2N1C(=O)c1c(F)cccc1F (centres undefined)	0	47*	-8	0	2	-3	-5	18
Cc1c(C(=O)NCc2ccccc2C(F)(F)F)sc(=O)n1Cc1ccc(S(=O)(=O)N(C)C)cc1	0	11	-3	0	.	0	.	.
CC(C)Cc1nnc(NC(=O)CC(=O)Nc2ccccc2C(=O)O)s1	0	-5	-3	2	-2	0	.	.
Cc1ccc(C(=O)Nc2nccc(-c3cccs3)n2)cc1	-3	-30	-4	-3	-1	3	.	.
CCOC(=O)C1(Cc2ccc(Cl)cc2)CCN(C(C)Cc2ccc(O)c(OC)c2)CC1 (centres undefined)	-13	53*	-12	-4	72*	-5	2	16
c1ccc(CN2CCC(Nc3ncnc4sccc34)CC2)cc1	-2	1	3	2	-15	-1	.	.
COc1cccc(CN2C(=O)C(C)N(C(=O)c3c(F)cccc3F)c3ccccc32)c1 (centres undefined)	-9	50*	-11	-4	8	-3	8	19
C[C@@H]1CCN(C2CC2)S(=O)(=O)c2c(cccc2N2CCC[C@H]2CO)O1	.	2	.	1	.	.	.	.
Cc1ccccc1Cn1cc(CN2[C@@H](C)COc3cc(Br)ccc3S2(=O)=O)nn1	.	6	.	-3	.	.	.	.
O=C(Nc1ccc(OC(F)F)c(Cl)c1)Nc1ccc2c(c1)OCO2	-8	-19	-5	-2	-5	1	.	.
O=c1sc(N2CCN(c3ccc(F)cc3)CC2)nc2ccsc12	-8	-2	.	2	-59	5	.	.
C=CC(=O)N1C/C(=C/c2ccccc2)C(=O)/C(=C\c2ccccc2)C1	-16	98*	-6	-10	-1	-14	71*	101*
CCOC(=O)Cc1nn(Cc2nc(-c3ccc(C#N)cc3)cs2)c(=O)c2ccccc12	16	39*	0	-4	7	-2	17*	17
Cc1ccc(NC(=O)COC(=O)c2cc(C)nc3ccccc23)c([N+](=O)[O-])c1	0	-10	7	1	-7	2	.	.
CC(=O)N1CCOc2ccc(S(=O)(=O)NCC3CCC(C(=O)Nc4ccc(C)cn4)CC3)cc21 (centres undefined)	-6	39*	-10	0	32	-3	9	24
COc1ccc(C2(O)C(=O)Nc3ccc(C)cc32)cc1OC (centres undefined)	-4	-2	-11	6	3	2	.	.
CCOC(=O)C1CCN(C(c2cccnc2)c2c(NC(=O)c3ccco3)sc(C)c2C)CC1 (centres undefined)	8	70*	-7	-4	27	-3	-14	39*
COC(=O)C1CN(Cc2ccc(Cl)cc2)CCS(=O)(=O)N1Cc1cn(Cc2ccc(Cl)cc2)nn1 (centres undefined)	.	3	.	1	.	.	.	.
Cc1c(C(=O)NCc2ccc(C(F)(F)F)cc2)sc(=O)n1Cc1ccc(S(=O)(=O)N(C)C)cc1	-7	42*	-8	-8	.	-4	-4	21
NC(=O)c1ccsc1NC(=O)c1ccc(S(=O)(=O)N2CCCc3ccccc32)cc1	-36	38*	3	-4	7	0	-8	13
O=C(c1ccccc1)c1nn(-c2ccc(Cl)cc2)c(=O)cc1C(F)(F)F	-13	40*	2	-1	12	-10	50*	62*
